Source: PubChem
Hits are enriched below; roughly 7.5% of the tested compounds scored in any of these assays.
SMN2 splice up: SMN2 splice variant enhancement | AID 1458 | HEK293 SMN2-luciferase splicing reporter, luminescence, 30-36 h | Potency, µM (doses to about 46.1 µM), for inactives: at the highest dose activity change, positive = activation, actives largely listed as activators | 210,000 compounds, 2.8% hits; also: % of control where 0% means no effect; nearly all actives have a fitted effect of over 55% in size
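HEK293 cells carry an SMN2 minigene-luciferase reporter in which exon 7 inclusion puts luciferase in frame. Cells were seeded at 2000 cells/well, attached for 10-12 hours, then exposed to compounds for 30-36 hours at 37C before ONE-Glo luminescence.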
Rab9 prom act: activators of Rab9 promoter; Huh7 Rab9 promoter-luciferase reporter, luminescence, 24 h; Potency, µM (top dose mostly 9.22 µM), without a hit: at the top dose activation, negative = inhibition, most hits filed as activators; 320,000 compounds, 2.8% hits; also: % of control where 0% means no effect; nearly all actives have a fitted effect of over 60% in size
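Huh7 cells stably carrying a Rab9 promoter-luciferase reporter, 1500 cells per well in OP-MEM I with 10% FBS, treated with compound 24 hours at 37C. Luciferase activity read by luminescence after 10 minutes with Amplite reagent.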
KinaseGlo FLuc: blocks Kinase-Glo luciferase, a counter-screen artifact; Q27757; Kinase-Glo luciferase, ATP luminescence, 8 min; Potency, µM (series often up to 38.3 µM), inactives show at the highest dose activity change, negative = inhibition, hits mostly inhibitors; 200,000 compounds, 0.28% hits; AID 1379; also: % is scaled to controls: 0 for no effect and ±100 for the full control effect; nearly all actives have a fitted effect of over 60% in size
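Recombinant Kinase-Glo luciferase, 10 uM ATP (linear range), luciferin; imidazole pH 7.2 / KCl / MgCl2 / Tween / BSA buffer; 8 min RT; luminescence.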
ELG1 genotoxic: inducers of genotoxicity in HEK293T ELG1-luciferase cells | Potency, µM (highest dose often 46 µM), for the others: at the highest dose activity change, positive = activation, most hits filed as activators | 330,000 compounds, 1.3% hits | HEK293T ELG1-luciferase reporter, luminescence, 16 h; also: % of control where 0% means no effect; nearly all actives have a fitted effect of over 60% in size
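After overnight (16 hr) compound treatment at 37 °C, ELG1-luciferase HEK293T cells were lysed with ONE-Glo; luminescence quantified 30 min later at room temperature.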
NPC1 promoter act: activates the NPC1 promoter. Huh7 NPC1 promoter luciferase reporter, 24 h. Potency, µM (doses to about 9.22 µM), without a hit: at the highest dose activation, most hits filed as activators. 320,000 compounds, 2.4% hits. AID 485313; also: % of control where 0% means no effect; nearly all actives have a fitted effect of over 60% in size
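NPC1 promoter–luciferase Huh7 cells; 24 h compound; luminescence.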
FLuc modulator: counter-screen for miR-21 project: firefly luciferase inhibitors or activators | 360,000 compounds, 6.9% hits | Potency, µM (top dose mostly 57.5 µM), for inactives: at the highest dose activity change, negative = inhibition, actives largely listed as inhibitors | purified FLuc, Km substrates, luminescence inhibition | P08659;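 also: plate controls were vehicle for no effect and reference inhibitor for full effect; nearly all actives have a fitted effect of over 55% in size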
Target sequence (P08659 whole entry, looked up): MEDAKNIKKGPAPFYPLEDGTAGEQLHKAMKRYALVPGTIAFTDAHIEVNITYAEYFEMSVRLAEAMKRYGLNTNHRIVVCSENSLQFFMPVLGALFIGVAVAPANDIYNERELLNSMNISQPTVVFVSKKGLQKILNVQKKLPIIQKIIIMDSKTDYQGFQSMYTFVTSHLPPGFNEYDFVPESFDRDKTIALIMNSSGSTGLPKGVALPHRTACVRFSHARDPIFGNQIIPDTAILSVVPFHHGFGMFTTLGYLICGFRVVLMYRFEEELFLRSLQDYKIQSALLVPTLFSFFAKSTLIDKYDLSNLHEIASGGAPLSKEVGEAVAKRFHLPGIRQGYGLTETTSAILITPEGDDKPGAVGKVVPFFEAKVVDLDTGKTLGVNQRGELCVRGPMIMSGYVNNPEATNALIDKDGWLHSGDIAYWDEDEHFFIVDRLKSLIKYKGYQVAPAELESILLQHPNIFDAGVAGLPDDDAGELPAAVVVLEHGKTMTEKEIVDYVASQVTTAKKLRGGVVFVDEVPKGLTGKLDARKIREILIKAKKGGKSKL
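Biochemical qHTS of compounds, final roughly 60 µM downward over six points, against 10 nM purified firefly luciferase using Km concentrations of substrates (10 uM D-luciferin, 10 uM ATP) in Tris acetate pH 7.5 buffer; luminescence output.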
Numbers without * were called inactive; ? = inconclusive; nt = no result given; [ ] = dose if it differs, or a comment. Calls follow the shape of the dose curve; as a rule, active = well fitted curve in the direction sought with a large enough effect; inconclusive = small, poorly fitted or top-dose-only effect, or another doubt; inactive = no such curve, though single readings can be large; an effect the other way counts as inactive or inconclusive. Potency is read from the fitted curve at half-maximal effect.

SMILES	SMN2 splice up	Rab9 prom act	KinaseGlo FLuc	ELG1 genotoxic	NPC1 promoter act	FLuc modulator
O=C(Nc1nc(COc2ccccc2)cs1)c1ccccc1F	-43%	1%	-5%	9%	8%	27µM*
COc1ccc(C(=O)Nc2ccc(N3CCCC3)cc2)cc1	8%	?	-5%	?	26%	7.6µM*
COc1ccc(OC)c(CNc2ccc3c(c2)nc(C)n3C)c1	nt	-3%	nt	0%	1%	-16%
COc1ccccc1-c1c(C)nn2c(N)c(-c3ccc(Cl)cc3)cnc12	nt	10%	nt	0%	1%	?
COc1cccc(OC(=O)CSc2nnc(-c3cccs3)o2)c1	nt	nt	nt	nt	nt	4%
CC(=O)c1ccsc1-c1c(C)cc2oc(=O)cc(-c3ccccc3)c2c1C	nt	nt	2%[39.9 µM]	3%	nt	nt
CC(=O)Nc1ccc(/C=C/c2ccc3c([N+](=O)[O-])cccc3n2)cc1	?	1.1µM*	-1%	?	?	?
COc1cccc(-c2ccc3c(N)c(C(=O)NC4CC4)sc3n2)c1	nt	?	nt	?	2µM*	3µM*
Clc1ccccc1Cn1nnc(-c2ccccc2)n1	?	?	1%	?	27%	21µM*
CC1=NN(c2ccccc2)C(=O)/C1=C\N(O)c1ccccc1	nt	12%	nt	0%	-2%	?
COC(=O)c1sc(-c2ccccc2)cc1NC(=O)C1CC1	-11%	3%	1%	-9%	5%	?
CCCCOC(=O)Nc1ccc(N(C)C)cc1	11µM*	2.8µM*	-11%	9.2µM*	4µM*	3µM*
CCCCN1C(=O)/C(=C2\SC(N3CCCCC3)=NC2=O)c2ccccc21	?	1.8µM*	-12%	?	1.4µM*	2.1µM*
CCc1ccc(NC(=O)c2cc(-c3ccc(OC)cc3)on2)cc1	-7%	28%	3%	0%	1%	0%
CCOc1ccc(CC(=O)NC2CC(=O)N(c3ccc(C)c(C)c3)C2)cc1 (centres undefined)	nt	nt	nt	nt	nt	-9%
CCOc1ccc(N=Cc2c(O)c3ccccc3oc2=O)cc1	-6%	-1%	?	9%	-1%	0.85µM*
COC(=O)N/N=C1\CCCc2ccccc21	18%	1%	-1%	0%	1%	1%
N#Cc1ccccc1OCC(=O)NC(=O)NCc1ccco1	nt	?	nt	?	?	19µM*
O=C(O)Cn1c(O)c(C=Nc2ccccc2)sc1=S	-13%	4%	-2%	-2%	-5%	?
COc1ccc(C(=O)Nc2cc(C)c(O)c(-c3nc4ccccc4s3)c2)cc1OC	5%	nt	nt	nt	nt	0.67µM*
CC(C)CNC(=O)N1CCN(S(=O)(=O)c2ccc3c(ccn3C)c2)CC1	nt	nt	nt	nt	nt	3%
Clc1ccc2[nH]cc(-c3nnnn3-c3ccccc3)c2c1	-8%	-3%	-6%	-2%	-4%	24µM*
O=c1oc2ccccc2c(O)c1/C=N/c1ccccn1	-6%	2%	?	-3%	-5%	11µM*
CCOc1ccc2oc(C(=O)NCc3ccccc3CN3CCCC3)c(C)c2c1	nt	-9%	nt	-8%	-1%	nt
Cc1ccn2c(CCc3nnc4cc(C)ccn34)nnc2c1	-7%[9.22 µM]	nt	0%[7.66 µM]	nt	nt	nt
SMILES	SMN2 splice up	Rab9 prom act	KinaseGlo FLuc	ELG1 genotoxic	NPC1 promoter act	FLuc modulator
O=C(O)/C=C/C(=O)Nc1ccc(-n2ccc(C(F)(F)F)n2)cc1	nt	-5%	nt	1%	0%	-5%
CCS(=O)(=O)Nc1ccc(-c2cn3c(C)csc3n2)cc1	nt	nt	nt	nt	nt	19µM*
c1cnc2ccc(-c3ccc4ncccc4c3)cc2c1	nt	0.45µM*	nt	?	1µM*	0.6µM*
Cc1c(C(=O)NC2CCOC2)oc2c(F)cccc12 (centres undefined)	nt	2.5µM*	nt	18%[9.26 µM]	2.2µM*	11µM*
CCOc1ccc(C(=O)Nc2ccc(NC(=O)c3ccccc3)cc2)cc1Br	-6%	-4%	nt	10%	-1%	2%
Cc1ccccc1OCCCCn1c(CCNC(=O)C(C)(C)C)nc2ccccc21	-25%	nt	nt	nt	nt	-8%
O=C(Nc1ccc(OC(F)(F)F)cc1)c1nc2ccccc2nc1N1CCCCC1	nt	nt	nt	nt	nt	-5%
CCCCCCCN[C@H]1CCC[C@@H]1CCCCCCC(=O)O	28%	nt	-1%	nt	nt	nt
COc1cccc(-c2nnc(SCc3cccnc3)o2)c1	12%	4µM*	-10%	13%	?	24µM*
CCc1nn(CC(=O)N2CC(C)CC(C)C2)c(=O)c2cccn12 (centres undefined)	nt	-1%	nt	0%	-1%	5%
COc1ccc(CCNC(=O)C(=O)NCC2OCCN2C(=O)c2ccc(Cl)cc2)cc1OC (centres undefined)	nt	-2%	nt	-10%	-7%	2%
CC(=NCc1ccco1)c1c(C)[nH]n(-c2nc3ccccc3s2)c1=O	nt	?	nt	3.7µM*	?	7.6µM*
S=C(Nc1ccc(N2CCOCC2)cc1)Nc1ccc2nc(-c3ccco3)c(-c3ccco3)nc2c1	-12%	4%	0%	-2%	1%	15µM*
COCC(=O)Nc1c(I)c(C(=O)NC[C@@H](O)CO)c(I)c(C(=O)N(C)C[C@@H](O)CO)c1I	-5%[20.6 µM]	nt	-2%[17.1 µM]	nt	nt	nt
COc1ccc(CC(=O)OC(C)C(=O)NCc2ccc3c(c2)OCO3)cc1OC (centres undefined)	nt	-7%	nt	2%	-1%	-1%
Cc1nc(COC(=O)c2cc(O)c3ccccc3c2O)cs1	-1%	4%	-3%	0%	-2%	5.4µM*
CCOc1ccc(C(=O)NCc2nc(-c3ccc(Cl)cc3)no2)cc1OCC	4%	nt	nt	nt	nt	2%
CSc1ccccc1N=Cc1nc(-c2ccccc2)oc1O	28%	-4%	7%	?	1%	9.5µM*
CCN(CC1CCCN(CCc2cccc(OC)c2)C1)C(=O)c1ccoc1 (centres undefined)	nt	2%	nt	-5%	-6%	-2%
COc1cc(NC(=O)CC2C(=O)N(c3cccc(C)c3)C(=O)N2Cc2ccco2)cc(OC)c1 (centres undefined)	nt	nt	nt	nt	nt	-10%
O=C(c1cccc(Cl)c1)N1CCN(c2ncnc3c2cnn3-c2ccccc2)CC1	-37%	-17%	-1%	-7%	-5%	-15%
Fc1cccc(Cl)c1CSc1nnc(-c2ccncc2)o1	nt	4.5µM*	nt	?	?	15µM*
O=C(O)c1ccc(N/N=C/c2cccc3nccnc23)cc1	nt	?	nt	8%	?	6.7µM*
CC(C)OCCCNC1=C(Cl)C(=O)c2ccccc2C1=O	nt	13%	nt	4%	14%	13µM*
Cc1cc(C)c2nc(NNC(=O)c3ccc(S(=O)(=O)N4CCc5ccccc5C4)cc3)sc2c1	-116%	-13%	1%	?	-2%	2%
